# From the supplement of paper PMC7057948, “A genome-wide approach for identification and characterisation of metabolite-inducible systems” (Nature Communications, 2020)
# Test system: KynR/P_H16_RS14030 L-kynurenine biosensor (pEH136)
# Assay: relative induction of RFP reporter vs primary effector; higher = stronger activation
# Details: inducer concentration 5 mM; 6 h; Cupriavidus necator H16; minimal medium + 0.4% gluconate
# Description: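 Orthogonality screen of 21 primary inducers against 21 transcription factor/inducible promoter–mRFP biosensors in C. necator H16 in minimal medium, robotic 96-well format, 5 mM inducer, 30 °C. OD-normalised RFP fluorescence was read 6 h later and expressed as relative induction (%) = 100 × (FL compound − FL uninduced)/(FL primary inducer − FL uninduced); mean of n=4. Cognate pairs (100% by definition) omitted.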
row,Structure (SMILES),relative induction of RFP reporter [%]
1,O=C(O)C1CCCCC1 [cyclohexane-1-carboxylate],0.977
2,N[C@@H](Cc1ccccc1)C(=O)O [L-phenylalanine],1.98
3,N[C@@H](Cc1ccc(O)cc1)C(=O)O [L-tyrosine],0.164
4,O=C(O)C(O)C(O)C(=O)O (configuration not stated) [tartrate],0.0585
5,O=C(O)CS(=O)(=O)O [sulfonatoacetate],0.55
6,O=c1[nH]c(=O)c2nc[nH]c2[nH]1 [xanthine],0.0316
7,NCCC(=O)O [β-alanine],-0.589
8,CC(=O)C(C)O (configuration not stated) [acetoin],0.0145
9,O=CO [formate],0.482
10,O=C(O)c1ccccc1 [benzoate],-0.112
11,O=C(O)C(=O)c1ccccc1 [phenylglyoxylate],0.112
12,"O=C(O)c1ccc(O)c(O)c1 [3,4-dihydroxybenzoate]",0.138
13,O=C(O)c1ccccc1O [salicylate],-0.248
14,O=C(O)CCO [3-hydroxypropanoate],-0.395
15,OC1OC[C@H](O)[C@H](O)[C@H]1O (mixture of isomers) [L-arabinose],0.181
16,C=C(CC(=O)O)C(=O)O [itaconate],-0.472
17,C=CC(=O)O [acrylate],0.406
